Measurements reported in PubChem BioAssay (Tox21).
Records with an inconclusive call do not appear. The source holds several records for some structures; these can differ, active in one and inactive in another. Active and inactive are the calls of the source. Unless noted, the call rests on the fitted dose curve; in most records, active means well fitted curve in the direction sought with a large enough effect in the repeat runs; inconclusive means weak or mixed curves; inactive means no such curve, though single readings can be large; an effect the other way counts as inactive or inconclusive.

Columns and labels:
[1] = A CellTox Green Cytotoxicity Assay to monitor cytotoxicity in HepG2 cells - 0 hour (AID 1224882); further: nearly all actives have a fitted effect of over 35% in size
How it was run: (§1)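 Nonlytic assay: viable cells exclude the dye, so fluorescence scales with cell death. HepG2 at 600 cells/well, compounds added after 5 h, signal read across 40 h.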

[2] = A CellTox Green Cytotoxicity Assay to monitor cytotoxicity in HepG2 cells - 32 hour (AID 1224883); further: nearly all actives have a fitted effect of over 50% in size; further: potency means the concentration at half of the fitted maximal effect
How it was run: as §1

[3] = A CellTox Green Cytotoxicity Assay to monitor cytotoxicity in HEK293 cells - 8 hour (AID 1224884); further: nearly all actives have a fitted effect of over 35% in size
How it was run: (§2)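 Seeding of HEK293 cells together with cytotoxicity dye preceded a 5 h incubation at 37 C/5% CO2. Test compounds in DMSO were then added and fluorescence monitored across 40 h.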

[4] = qHTS RealTime-Glo MT Cell Viability Assay in HepG2 cells - 16 hour (AID 1224885); further: nearly all actives have a fitted effect of over 50% in size
How it was run: (§3)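 qHTS, HepG2, 600 cells/well, RealTime-Glo (NanoLuc + prosubstrate) added with cells; 5 h preincubation; DMSO compound addition; 37 C; luminescence at 0/8/16/24/32/40 h.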

[5] = qHTS RealTime-Glo MT Cell Viability Assay in HEK293 cells - 24 hour (AID 1224886); further: nearly all actives have a fitted effect of over 50% in size; further: potency means the concentration at half of the fitted maximal effect; on activity change, negative = cytotoxicity: top concentration of the series differs between compounds
How it was run: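 Assay medium contained NanoLuc luciferase plus cell-permeant prosubstrate, added with HEK293 cells at 600 cells/well. After 5 h at 37 C/5% CO2 compounds were added; plates stayed at 37 C for 40 h with serial luminescence reads.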

[6] = A CellTox Green Cytotoxicity Assay to monitor cytotoxicity in HEK293 cells - 16 hour (AID 1224888); further: nearly all actives have a fitted effect of over 35% in size
How it was run: as §2

[7] = qHTS RealTime-Glo MT Cell Viability Assay in HepG2 cells - 0 hour (AID 1224889); further: nearly all actives have a fitted effect of over 50% in size
How it was run: as §3

[8] = A CellTox Green Cytotoxicity Assay to monitor cytotoxicity in HepG2 cells - 8 hour (AID 1224890); further: nearly all actives have a fitted effect of over 45% in size
How it was run: as §1

[9] = qHTS assay to identify small molecule antagonists of the estrogen receptor alpha (ER-alpha) signaling pathway using the BG1 cell line in the presence of 0.1 nM 17-beta-estradiol - cell viability counter screen (AID 1259241); further: nearly all actives have a fitted effect of over 40% in size
How it was run: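 VM7Luc4E2 cells (endogenous ER-alpha, 4×ERE-luciferase), hormone-starved 5 days in charcoal-stripped FBS, were treated with compounds plus 0.1 nM 17beta-estradiol for 22 hr at 37C; viability read in same wells as CellTiter-Fluor live-cell protease fluorescence.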

[10] = qHTS assay to identify small molecule antagonists of the androgen receptor (AR) signaling pathway using the MDA cell line in the presence of 0.5 nM R1881 - cell viability counter screen (AID 1259242); further: nearly all actives have a fitted effect of over 45% in size
How it was run: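 R1881 at 0.5 nM final stimulated MDA-kb2 cells during 16 hr compound treatment at 37C. Cytotoxicity read: CellTiter-Fluor fluorescence after 30 min.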

[11] = qHTS assay to identify small molecule phospholipidosis (PLD) inducers (AID 1259344; active means well fitted curve in the direction sought with a large enough effect; an effect the other way counts as inactive or inconclusive; further: potency means the concentration at half of the fitted maximal effect)
How it was run: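 HepG2 cells on collagen I, attached 4 h at 37 C, were co-treated with compound and LipidTOX Red dye for 24 h at 37 C, then fixed with paraformaldehyde plus Hoechst 33342 and imaged by high-content microscopy for phospholipid accumulation.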

[12] = qHTS assay to identify small molecule HDAC inhibitors (AID 1259364); further: potency means the concentration at half of the fitted maximal effect;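 further: wild-type HCT-116 cells with endogenous class I/II HDAC activity; nearly all actives have a fitted effect of over 45% in size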; on activity change, negative = inhibition: top concentration of the series differs between compounds
How it was run: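 Relative class I and II HDAC activity is taken from the luminogenic signal in HCT-116 cells, with compound exposure 2 hr and reagent development 30 min at room temperature.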

[13] = qHTS assay to identify small molecule HDAC inhibitors - cell viability counter screen (AID 1259365); further: nearly all actives have a fitted effect of over 50% in size; further: potency means the concentration at half of the fitted maximal effect; on activity change, negative = cytotoxicity: series mostly up to about 92 µM
How it was run: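 Wild-type HCT-116 cells were seeded at 1,500 per well, incubated overnight at 37 C, then exposed to compounds in DMSO for 2hr. Viability was read by CellTiter-Glo luminescence after 30min at room temperature.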

[14] = qHTS assay to identify small molecule agonists of the sonic hedgehog signaling (Shh) pathway - cell viability counter screen (AID 1259366); further: nearly all actives have a fitted effect of over 50% in size; further: potency means the concentration at half of the fitted maximal effect
How it was run: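 NIH/3T3-derived 3T3 Gli1-Luc cells (stable Gli1-responsive firefly luciferase reporter) were seeded, rested 4 hr at 37 C/5% CO2, then exposed to compounds in DMSO for 24 hr; viability was read by CellTiter-Fluor fluorescence in the same wells.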

[15] = qHTS assay to identify small molecule antagonists of the sonic hedgehog signaling (Shh) pathway - cell viability counter screen (AID 1259367); further: nearly all actives have a fitted effect of over 55% in size; further: potency means the concentration at half of the fitted maximal effect
How it was run: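 NIH/3T3-derived Gli1-Luc reporter cells (2,000 per well) rested 4 hr at 37 C, then received DMSO compounds plus conditioned medium. After 23 hr of treatment, CellTiter-Fluor was added for 1 hr at 37C and fluorescence read.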

[16] = qHTS assay to identify small molecule agonists of the sonic hedgehog signaling (Shh) pathway (AID 1259368; calls by dose curve; further: series mostly up to about 92 µM; nearly all actives have a fitted effect of over 15% in size)
How it was run: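 Mouse fibroblast (NIH/3T3) reporter cells with stably integrated Gli1-Luc were treated 24 hr with compound; firefly luciferase luminescence served as the read-out.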

[17] = qHTS assay to identify small molecule antagonists of the sonic hedgehog signaling (Shh) pathway (AID 1259369; calls by dose curve; further: nearly all actives have a fitted effect of over 45% in size; further: potency means the concentration at half of the fitted maximal effect)
How it was run: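 Conditioned medium drives Shh signalling in 3T3Gli1-Luc cells; compounds in DMSO co-applied, 24hr at 37 C, then luciferase luminescence.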

[18] = qHTS RealTime-Glo MT Cell Viability Assay in HEK293 cells - 8 hour (AID 1224887)
How it was run: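 Tox21 screen in HEK293 using RealTime-Glo MT chemistry, with cells and reagent co-dispensed. Luminescence proportional to viable cell number was captured at intervals during 40 h compound exposure at 37 C.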

[19] = biological target: Estrogen receptor (Homo sapiens) (UniProt P03372); assay: qHTS assay to identify small molecule antagonists of the estrogen receptor alpha (ER-alpha) signaling pathway using the BG1 cell line in the presence of 0.1 nM 17-beta-estradiol (AID 1259244); further: nearly all actives have a fitted effect of over 50% in size; further: potency means the concentration at half of the fitted maximal effect
How it was run: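 VM7Luc4E2; 4xERE-luciferase; 0.1 nM E2 final; 22 h co-incubation, 37C; ONE-Glo luminescence after 30 min at room temperature.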

[20] = biological target: Androgen receptor (Homo sapiens) (UniProt P10275); assay: qHTS assay to identify small molecule antagonists of the androgen receptor (AR) signaling pathway using the MDA cell line in the presence of 0.5 nM R1881 (AID 1259243); further: nearly all actives have a fitted effect of over 50% in size
How it was run: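 We exposed MDA-kb2 cells to compounds under 0.5 nM R1881 stimulation for 16 hr at 37C and quantified MMTV-driven luciferase by luminescence.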
On the % scale 0 is the no-effect control and ±100 the full control effect.

Sequence of Estrogen receptor (Homo sapiens) (P03372 whole entry, looked up): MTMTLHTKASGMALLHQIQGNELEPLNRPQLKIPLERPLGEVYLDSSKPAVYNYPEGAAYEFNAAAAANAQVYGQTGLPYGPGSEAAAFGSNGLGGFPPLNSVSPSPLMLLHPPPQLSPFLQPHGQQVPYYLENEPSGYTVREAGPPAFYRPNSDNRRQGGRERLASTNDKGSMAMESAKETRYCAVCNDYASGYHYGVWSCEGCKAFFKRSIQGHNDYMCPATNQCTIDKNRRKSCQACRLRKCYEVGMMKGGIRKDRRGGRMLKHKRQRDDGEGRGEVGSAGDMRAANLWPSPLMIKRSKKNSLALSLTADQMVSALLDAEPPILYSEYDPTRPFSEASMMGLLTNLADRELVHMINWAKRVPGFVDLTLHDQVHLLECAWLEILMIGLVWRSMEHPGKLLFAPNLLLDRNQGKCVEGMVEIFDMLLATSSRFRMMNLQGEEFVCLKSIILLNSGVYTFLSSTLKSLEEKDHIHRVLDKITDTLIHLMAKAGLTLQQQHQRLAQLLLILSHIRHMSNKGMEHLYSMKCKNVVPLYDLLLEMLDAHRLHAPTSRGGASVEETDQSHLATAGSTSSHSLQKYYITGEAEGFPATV
Sequence of Androgen receptor (Homo sapiens) (P10275 whole entry, looked up): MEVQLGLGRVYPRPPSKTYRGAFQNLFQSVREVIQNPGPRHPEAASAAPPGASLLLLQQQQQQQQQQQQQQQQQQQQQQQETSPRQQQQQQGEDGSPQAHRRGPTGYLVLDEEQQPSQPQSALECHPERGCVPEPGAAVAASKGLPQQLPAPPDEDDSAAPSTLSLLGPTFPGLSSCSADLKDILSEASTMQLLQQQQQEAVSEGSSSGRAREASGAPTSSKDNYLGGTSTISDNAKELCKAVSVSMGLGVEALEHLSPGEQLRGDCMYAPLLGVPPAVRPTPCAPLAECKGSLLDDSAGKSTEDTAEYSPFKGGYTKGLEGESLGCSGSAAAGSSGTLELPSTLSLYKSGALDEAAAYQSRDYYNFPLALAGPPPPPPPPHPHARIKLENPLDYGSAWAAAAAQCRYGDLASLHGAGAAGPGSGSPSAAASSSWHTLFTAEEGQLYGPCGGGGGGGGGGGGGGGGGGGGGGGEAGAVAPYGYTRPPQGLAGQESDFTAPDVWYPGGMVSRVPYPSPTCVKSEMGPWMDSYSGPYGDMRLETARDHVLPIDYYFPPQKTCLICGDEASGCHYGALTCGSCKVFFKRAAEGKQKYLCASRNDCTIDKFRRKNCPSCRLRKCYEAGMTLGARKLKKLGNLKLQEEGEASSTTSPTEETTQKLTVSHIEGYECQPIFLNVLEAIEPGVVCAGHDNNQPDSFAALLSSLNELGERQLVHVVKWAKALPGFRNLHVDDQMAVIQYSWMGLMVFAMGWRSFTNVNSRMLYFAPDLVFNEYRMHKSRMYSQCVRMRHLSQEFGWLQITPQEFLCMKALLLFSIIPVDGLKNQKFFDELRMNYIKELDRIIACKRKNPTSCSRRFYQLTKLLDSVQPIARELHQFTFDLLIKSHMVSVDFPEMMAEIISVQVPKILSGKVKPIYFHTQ

CCn1cc(C(=O)O)c(=O)c2cnc(N3CCNCC3)nc21
inactive: Potency [1] | Potency [2] | Potency [3] | Potency [4] | Potency [5] | Potency [6] | Potency [7] | Potency [8] | Potency [9] | Potency [10] | Potency [11] | Potency [12] | Potency [13] | Potency [14] | Potency [15] | outcome [16] | Potency [17]

Cc1cccc(C)c1NC(=O)CN(CC(=O)O)CC(=O)O
inactive: Potency [1] | Potency [2] | Potency [3] | Potency [4] | Potency [5] | Potency [18] | Potency [6] | Potency [7] | Potency [9] | Potency [10] | Potency [11] | Potency [12] | Potency [13] | Potency [14] | Potency [15] | outcome [16] | Potency [17]

CCOC(=O)NCCOc1ccc(Oc2ccccc2)cc1
inactive: Potency [1] | Potency [2] | Potency [3] | Potency [4] | Potency [6] | Potency [7] | Potency [8] | Potency [9] | Potency [12] | Potency [13] | Potency [14] | Potency [15] | outcome [16]
active: Potency [5] 21.9 µM | Potency [19] 43.3 µM

CN(C)CCCN1c2ccccc2Sc2ccccc21
inactive: Potency [1] | Potency [3] | Potency [4] | Potency [5] | Potency [18] | Potency [6] | Potency [8] | Potency [10] | Potency [12] | Potency [13] | outcome [16]
active: Potency [2] 23.9 µM | Potency [17] 11.9 µM

c1ccc(-c2ccccn2)nc1
inactive: Potency [1] | Potency [2] | Potency [3] | Potency [4] | Potency [5] | Potency [18] | Potency [7] | Potency [8] | Potency [9] | Potency [10] | Potency [20] | Potency [19] | Potency [12] | Potency [13] | Potency [14] | Potency [15] | outcome [16] | Potency [17]

COCCCN1CCC(NC(=O)c2cc(Cl)c(N)c3c2OCC3)CC1
inactive: Potency [1] | Potency [2] | Potency [3] | Potency [4] | Potency [5] | Potency [18] | Potency [6] | Potency [7] | Potency [8] | Potency [10] | Potency [12] | Potency [14] | Potency [15] | outcome [16] | Potency [17]

O=[N+]([O-])c1ccc(NCCO)c(OCCO)c1
inactive: Potency [1] | Potency [2] | Potency [3] | Potency [4] | Potency [5] | Potency [18] | Potency [7] | Potency [20] | Potency [12] | Potency [13] | outcome [16] | Potency [17]
active: Potency [14] 24.4 µM | Potency [15] 30.7 µM

O=C(O)CNCC(=O)O
inactive: cytotoxicity [1] -10.6% [at 6.97 µM] | cytotoxicity increase [2] -4.58% [at 6.97 µM] | cytotoxicity increase [3] -1.38% [at 6.97 µM] | activity change, negative = cytotoxic [4] -0.86% [at 6.97 µM] | activity change, negative = cytotoxicity [5] -8.06% [at 6.97 µM] | activity change, negative = cytotoxicity [18] -7.77% [at 6.97 µM] | activity change, negative = cytotoxicity [7] -5.44% [at 6.97 µM] | activity change, negative = cytotoxicity [9] 0.833% [at 8.39 µM] | viability change, negative = cytotoxic [10] -0.633% [at 8.39 µM] | activity, negative = inhibition [20] -3.67% [at 8.39 µM] | activity change, negative = inhibition [19] -6.61% [at 8.39 µM] | activity change, negative = inhibition [12] 10.7% [at 8.39 µM] | activity change, negative = cytotoxicity [13] -5.53% [at 8.39 µM] | activity change [16] 0.375% [at 8.39 µM] | activity change, negative = inhibition [17] 8.21% [at 8.39 µM]

NC(N)=NCCC[C@H](N)C(=O)O
inactive: cytotoxicity [1] 1.18% [at 6.97 µM] | cytotoxicity increase [2] -4.17% [at 6.97 µM] | cytotoxicity increase [3] -18% [at 6.97 µM] | activity change, negative = cytotoxic [4] 0.73% [at 6.97 µM] | activity change, negative = cytotoxicity [5] 4.77% [at 6.97 µM] | activity change, negative = cytotoxicity [18] 6.66% [at 6.97 µM] | activity change, negative = cytotoxicity [7] 0.79% [at 6.97 µM] | cytotoxicity increase [8] -1.13% [at 6.97 µM] | activity change, negative = cytotoxicity [9] 2.44% [at 8.39 µM] | viability change, negative = cytotoxic [10] 3.68% [at 8.39 µM] | activity change, negative = inhibition [19] 4.47% [at 8.39 µM] | PLD induction [11] -2.12% [at 7.66 µM] | activity change, negative = inhibition [12] 1.7% [at 8.39 µM] | activity change, negative = cytotoxicity [13] 4.6% [at 8.39 µM] | viability change, negative = cytotoxic [14] -3.86% [at 8.39 µM] | viability change, negative = cytotoxic [15] 1.21% [at 8.39 µM] | activity change [16] -0.124% [at 8.39 µM] | activity change, negative = inhibition [17] 18.9% [at 8.39 µM]

OCCN1CCN(CCCN2c3ccccc3C=Cc3ccccc32)CC1
inactive: Potency [1] | Potency [2] | Potency [3] | Potency [4] | Potency [5] | Potency [18] | Potency [6] | Potency [7] | Potency [10] | Potency [19] | PLD induction [11] 0.496% [at 7.66 µM] | Potency [12] | Potency [13] | outcome [16]
active: Potency [11] 12.6 µM

CCCCNc1ccc(C(=O)OCCOCCOCCOCCOCCOCCOCCOCCOCCOC)cc1
active: Potency [19] 8.41 µM
inactive: Potency [1] | Potency [2] | Potency [3] | Potency [4] | Potency [18] | Potency [6] | Potency [7] | Potency [8] | Potency [9] | Potency [10] | Potency [11] | Potency [12] | Potency [13] | Potency [14] | outcome [16]

CCCCC(CC)CN1C(=O)C2C3C=CC(C3)C2C1=O (centres undefined)
inactive: Potency [1] | Potency [2] | Potency [3] | Potency [4] | Potency [6] | Potency [7] | Potency [8] | Potency [10] | Potency [12] | Potency [13] | Potency [14] | outcome [16]

Nc1ccc(N)c2c1C(=O)c1ccccc1C2=O
active: Potency [12] 21.7 µM | Potency [13] 30.6 µM | Potency [14] 21.7 µM
inactive: Potency [1] | Potency [2] | Potency [3] | Potency [4] | Potency [6] | Potency [7] | Potency [8] | outcome [16]

O=C(O)C(S)C(S)C(=O)O (centres undefined)
inactive: Potency [1] | Potency [2] | Potency [3] | Potency [4] | Potency [18] | Potency [6] | Potency [7] | Potency [8] | Potency [9] | Potency [10] | Potency [11] | Potency [12] | Potency [14] | Potency [15] | outcome [16] | Potency [17]

CN(C)CCOC(c1ccccc1)c1ccc(Br)cc1 (centres undefined)
active: Potency [2] 23.9 µM | Potency [17] 2.11 µM
inactive: Potency [1] | Potency [3] | Potency [4] | Potency [18] | Potency [6] | Potency [7] | Potency [8] | Potency [9] | Potency [10] | Potency [20] | Potency [19] | Potency [12] | Potency [13] | Potency [15] | outcome [16]
